Results on 26 compounds are retold here after PubChem BioAssay AID1347043 (National Center for Advancing Translational Sciences (NCATS), 2019).

Hit rate of the full screen: of about 76,000 compounds, about 1,900 (2.5%) were called active. Roughly 5% stayed inconclusive and do not appear here. Calls follow the shape of the dose curve; as a rule, active = well fitted inhibition curve with a large enough effect; inconclusive = small, poorly fitted or top-dose-only effect; inactive = flat fitted curve, though single readings scatter. Shown is part of a subset that was picked to be rich in actives. Where a call stands in place of a potency, no number is given.
Potency is read from the fitted curve at half-maximal effect.

Chain of Luciferin 4-monooxygenase (Photinus pyralis) (P08659 whole entry, looked up): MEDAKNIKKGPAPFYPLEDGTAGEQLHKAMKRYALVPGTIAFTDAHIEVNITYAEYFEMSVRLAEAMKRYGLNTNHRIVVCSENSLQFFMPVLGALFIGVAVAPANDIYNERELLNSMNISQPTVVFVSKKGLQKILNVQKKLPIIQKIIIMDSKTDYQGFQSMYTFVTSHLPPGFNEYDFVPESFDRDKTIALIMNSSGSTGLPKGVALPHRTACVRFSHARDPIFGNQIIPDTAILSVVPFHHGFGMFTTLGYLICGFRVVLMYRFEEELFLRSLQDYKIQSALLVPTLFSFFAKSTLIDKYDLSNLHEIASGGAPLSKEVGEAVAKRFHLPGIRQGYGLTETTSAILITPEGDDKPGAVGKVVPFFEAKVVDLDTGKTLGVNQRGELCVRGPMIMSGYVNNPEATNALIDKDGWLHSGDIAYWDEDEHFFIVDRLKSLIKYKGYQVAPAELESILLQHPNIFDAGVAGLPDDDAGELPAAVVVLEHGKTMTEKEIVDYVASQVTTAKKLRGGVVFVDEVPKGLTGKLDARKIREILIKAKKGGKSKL

The assay concerns the target Luciferin 4-monooxygenase (Photinus pyralis) (UniProt P08659). The experiment in a line: Firefly luciferase inhibition profiling of diverse chemical library using quantitative high-throughput screening. Also: nearly all actives have a fitted effect of over 65% in size. The note with it: purified P. pyralis luciferase, luminescence, biochemical; series mostly up to 115 µM. Put shortly:
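Cell-free enzyme assay, 10nM P. pyralis luciferase, luciferin and ATP each at 10uM. Inhibition profiled over a 6-point titration, read as luminescence.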
For `CCCCNC(=O)C1CCN(C(=O)c2nnn3c2COC(c2ccc(C)cc2)C3)CC1` (stereo unspecified), the Potency is 28.2 µM (active).
As to `CCOc1ccc(Nc2ncncc2-c2nc(-c3ccccc3)no2)cc1`, the Potency result was “inactive”.
The value for `O=[N+]([O-])c1cccc(-c2noc([C@@H]3C[C@@H](O)CN3Cc3cccc(OC(F)(F)F)c3)n2)c1` was “inactive”; that for `Cc1cccc(S(=O)(=O)N2CCc3c(C(=O)NC(C)C)cccc32)c1` was “inactive”; that for `O=[N+]([O-])c1cccc(-c2noc([C@@H]3C[C@@H](O)CN3Cc3cccnc3)n2)c1` was “inactive”.
For `Cc1ccc(CN2CC[C@@](C)(O)[C@H](N3CCCC3)C2)s1` the value was “inactive”; for `CC(C)CCN1CCC2(CC1)C(=O)NCN2Cc1ccc(Cl)cc1`, “inactive”.
The value for `COc1nccc(N2CCC(CC(=O)NCc3ccc(F)cc3Cl)CC2)n1` was “inactive”; that for `CCn1ncc(N2CCC(NC(=O)C(C)c3ccccc3)CC2)cc1=O` (stereo unspecified) was “inactive”.
For the compound `O=C(NCCC1CCN(C(=O)Nc2cc(F)ccc2F)CC1)c1cc(F)ccc1F`, the Potency result is “inactive”.
The value for `CCCNC(=O)CCC1CCN(C(=O)c2ccc(C)cc2)CC1` was 31.6 µM (active); that for `Cc1cccc(-c2cc(C3CCN(S(=O)(=O)c4cccc(C#N)c4)CC3)[nH]n2)c1` was “inactive”; that for `CCOc1ccccc1-c1noc(-c2nnn3c2COC(c2ccc(Cl)cc2)C3)n1` (stereo unspecified) was “inactive”.
Regarding `COc1ccc2[nH]c(C[C@@H]3C[C@@H](C(C)C)[C@H](CNC4CCN(C)CC4)C=C3C)nc2n1`, the Potency result was “inactive”.
Take `O=C(NCc1nnc2c(-c3nc(C4CC4)no3)cccn12)c1cccnc1`: the Potency result was “inactive”.
For `O=C(NCC1CC1)c1nc2c(o1)CCN(Cc1cccc(F)c1F)CC2` the value was “inactive”; for `CCC(C)(C)NC(=O)c1cccc2c1CCN2C(=O)Nc1ccc(C)cc1`, 1.78 µM (active).
The value for `CC#CC(=O)N1CCCC(C(=O)Nc2cccc(-c3cccc(C)c3)c2)C1` (stereo unspecified) was 15.8 µM (active); that for `Cc1ccc(CN2CCc3nc(C)nc(-c4ccc(O)cc4)c3C2)cc1` was “inactive”.
For `O=C(c1ccc2c(c1)[nH]c(=O)n2C1CCC(O)CC1)N1CCc2ccccc2C1` (stereo unspecified) the value was “inactive”; for `O=C(C1CC1)N1CCCC(c2noc(COc3ccccc3F)n2)C1` (stereo unspecified), 35.5 µM (active); for `Cc1ccc2nc(CO[C@H]3CN(C4CCOCC4)C[C@H]3F)[nH]c2c1`, “inactive”.
As to `O=C(Nc1ccc(F)cc1)[C@@H]1C[C@@H](c2ccc(F)cc2)N([S+](=O)([O-])c2ccccc2)C1`, the Potency entry is “inactive”.
For the compound `CN(Cc1ccccc1)Cc1cc(CC2(NCc3ccc(OC(F)(F)F)cc3)COC2)no1`, the Potency entry is “inactive”.
The value for `N#Cc1ccc(CN2CCc3nc(C(=O)N4CCOCC4)oc3CC2)cc1` was “inactive”; that for `COCCc1noc(CC2CCOC3(CCN(C(=O)C4CCCC4)CC3)C2)n1` (stereo unspecified) was “inactive”.
